VDR inh – Inhibitors of the vitamin D receptor (VDR): qHTS; AID 504847, 2011; 400,000 tested, 0.93% active; VDR-SRC2-3 peptide fluorescence polarization, 2 h; Potency, µM, hits mostly inhibitors
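Measured by FP: displacement of SRC2-3 coactivator peptide from VDR by library compounds, following a two-hour ambient incubation.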
JMJD2A Tudor – qHTS Assay for Inhibitors of JMJD2A-Tudor Domain; Lysine-specific demethylase 4A (Homo sapiens), O75164; AlphaScreen JMJD2A-Tudor / H3K4me3 peptide binding; Potency, µM (titrated, usually from 114 µM), usual class: inhibitors; 390,000 tested, 4.4% active; AID 504339, 2011; further: nearly all actives have a fitted effect of over 50% in size
HP1b binding inh – HTS for Inhibitors of HP1-beta Chromodomain Interactions with Methylated Histone Tails | Chromobox protein homolog 1 (Homo sapiens), P83916 | AlphaScreen HP1-beta / biotin-H3K9me3 peptide binding | Potency, µM (series often up to 114 µM), hits mostly inhibitors | 390,000 tested, 0.56% active | AID 540317, 2011; further: nearly all actives have a fitted effect of over 70% in size
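AlphaScreen: HP1-beta (50 nM) preformed 30 min with biotin-H3(1-18)K9me3 peptide (50 nM) in PBS pH 7.4, 0.01% Tween-20. Compound added for 30 min at RT, then streptavidin donor/nickel chelate acceptor beads (10 ug/mL) for 30 min.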
BAZ2B block – qHTS Assay for Inhibitors of BAZ2B | AlphaScreen BAZ2B-H3K14Ac peptide displacement | Potency, µM (titrated, usually from 114 µM), most hits filed as inhibitors | 360,000 tested, 4.4% active | AID 504333, 2011; further: nearly all actives have a fitted effect of over 60% in size
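Inhibition is scored as reduced AlphaScreen emission. The BAZ2B/b-H3(5-23)K14Ac complex (50 nM each) in PBS pH 7.4, 0.01% Tween-20 meets compound (up to 110 uM) for 30 min at RT before bead addition.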
L3MBTL1 block – qHTS Assay for the Inhibitors of L3MBTL1. AlphaScreen L3MBTL1–H3K9me1 peptide binding. Potency, µM (top dose mostly 57.1 µM), actives largely listed as inhibitors. 230,000 tested, 0.66% active; further: nearly all actives have a fitted effect of over 60% in size
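First, the protein-peptide complex forms for 30 min at room temperature (L3MBTL1 50 nM, biotinylated H3K9me1 peptide 75 nM). Next, compounds are pin-transferred and incubated 30 min. Finally, AlphaScreen beads are added and read after 30 min.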
PLK1 PBD block – qHTS for Inhibitors of PLK1-PDB (polo-like kinase 1 - polo-box domain): Primary Screen; Plk1 PBD binding of FITC phosphopeptide, fluorescence polarization; AID 720504, 2013; 360,000 tested, 2.8% active; Serine/threonine-protein kinase PLK1 (Homo sapiens), P53350; Potency, µM, most hits filed as inhibitors; further: series mostly up to about 57 µM; nearly all actives have a fitted effect of over 65% in size
Target sequence (P53350 whole entry, looked up, the tested form may be a part): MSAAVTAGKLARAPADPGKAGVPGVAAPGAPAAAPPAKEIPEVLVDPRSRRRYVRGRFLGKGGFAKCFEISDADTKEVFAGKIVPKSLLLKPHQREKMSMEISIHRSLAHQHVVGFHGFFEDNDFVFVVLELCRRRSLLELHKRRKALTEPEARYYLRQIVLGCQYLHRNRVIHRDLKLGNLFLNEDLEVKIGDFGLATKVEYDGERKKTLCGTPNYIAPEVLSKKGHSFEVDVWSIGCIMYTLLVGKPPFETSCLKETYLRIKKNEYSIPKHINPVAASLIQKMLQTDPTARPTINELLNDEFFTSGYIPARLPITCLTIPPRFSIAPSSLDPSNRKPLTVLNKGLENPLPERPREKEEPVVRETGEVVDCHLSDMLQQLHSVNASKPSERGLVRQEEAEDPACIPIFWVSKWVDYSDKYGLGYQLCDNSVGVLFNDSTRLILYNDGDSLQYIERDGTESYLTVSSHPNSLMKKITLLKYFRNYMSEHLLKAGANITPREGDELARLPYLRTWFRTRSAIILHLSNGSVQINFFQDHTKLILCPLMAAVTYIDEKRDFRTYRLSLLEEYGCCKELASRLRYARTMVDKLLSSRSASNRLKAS
Large screens that a line does not name were inactive. Compounds with a hit are over-represented: about 6.9% of the library has one in this group of screens. The call rests on the fitted dose curve; in most records, active means well fitted curve in the direction sought with a large enough effect; inconclusive means small, poorly fitted or top-dose-only effect, or another doubt; inactive means no such curve, though single readings can be large; an effect the other way counts as inactive or inconclusive.

COc1ccc2[nH]c3c(c2c1)CCN1C(=O)C(CC(=O)NCc2ccc(OC)c(OC)c2)C[C@H](C(=O)N2CCOCC2)[C@@]31CCC1CCCC1 (some centres undefined)	VDR inh inconclusive, JMJD2A Tudor 50.1µM, PLK1 PBD block 18.9µM (no result: BAZ2B block)
c1ccc(Cc2nnc3sc(-c4cccnc4)nn23)cc1	PLK1 PBD block 30µM
COc1ccc(CN2CCN(C)CC2)cc1OCc1ccccc1	none (no result: L3MBTL1 block)
COC(=O)c1c(C)[nH]c(C(=O)COC(=O)Cn2cc(C(F)(F)F)ccc2=O)c1C	none
Cc1ccc(-n2ncc(C(=O)NCCCN3CCCCC3)c2C2CCN(C(=O)OC(C)(C)C)CC2)cc1	none (no result: L3MBTL1 block, PLK1 PBD block)
CC(C)(C)OC(=O)N1O[C@H]2C[C@@H]1[C@@H]1[C@@H]2N=NN1C12CC3CC(CC(C3)C1)C2	none (no result: BAZ2B block)
CC1CCCN(C(=O)c2cccc(S(=O)(=O)N3CCCC3)c2)C1 (centres undefined)	none
COc1ccc(OC)c2sc(N(CCCN(C)C)C(=O)CCS(=O)(=O)c3ccccc3)nc12	VDR inh inconclusive, PLK1 PBD block 7.5µM
COc1ccc(-n2c(N)c(C(=O)NCc3ccco3)sc2=S)cc1	none
Cc1cc(Cl)ccc1Oc1ncnc2oc(-c3ccccc3)cc12	JMJD2A Tudor inconclusive, BAZ2B block 79.4µM
Cn1cccc1CC(=O)N/N=C/C=C/c1ccco1	VDR inh inconclusive, JMJD2A Tudor inconclusive, HP1b binding inh inconclusive, BAZ2B block 56µM, L3MBTL1 block 25µM
CN(C)c1ccc(/C=C/c2c([N+](=O)[O-])c(=O)n(C)c(=O)n2C)cc1	none (no result: L3MBTL1 block)
O=C(CN1CCCc2ccccc21)NC(=O)NC1CCCCC1	JMJD2A Tudor 32µM, HP1b binding inh inconclusive, BAZ2B block inconclusive, L3MBTL1 block inconclusive, PLK1 PBD block 27µM
Cc1ccc(C)c(N2CCN(c3nc4ccccc4c4nc(CCn5nc(C)cc5C)nn34)CC2)c1	none (no result: L3MBTL1 block, PLK1 PBD block)
CCOC(=O)C1Nc2ccc(C(F)(F)F)cc2C2c3ccccc3CC12 (centres undefined)	VDR inh 50µM (no result: BAZ2B block, L3MBTL1 block)
O=S(=O)(Nc1ccc(O)c(NS(=O)(=O)c2ccccc2)c1)c1ccccc1	JMJD2A Tudor 63µM, BAZ2B block inconclusive (no result: L3MBTL1 block)
CCCCCC(=O)/C=C/C=C\CCCCCCCC(=O)O	none (no result: JMJD2A Tudor, HP1b binding inh, BAZ2B block, L3MBTL1 block, PLK1 PBD block)
CCOC(=O)Cc1csc(NC(=O)Cc2cccs2)n1	JMJD2A Tudor 45µM, BAZ2B block 50µM, L3MBTL1 block inconclusive
CN(C)C(=O)CSc1nnc([C@H](Cc2ccccc2)NC(=O)OC(C)(C)C)o1	PLK1 PBD block 27µM
Cc1ccc(C)c(OCc2nc3ccc(S(=O)(=O)Nc4c(C)n(C)n(-c5ccccc5)c4=O)cc3[nH]2)c1	none (no result: BAZ2B block)
C[C@H]1CN([C@@H](C)CO)C(=O)CCCn2nncc2CO[C@@H]1CN(C)C(=O)c1ccc2ccn(C)c2c1	none (no result: VDR inh, JMJD2A Tudor, HP1b binding inh, BAZ2B block, L3MBTL1 block)
Cc1ccc2[nH]c(=O)c(CN(Cc3cccnc3)Cc3nnnn3CCN3CCOCC3)cc2c1	JMJD2A Tudor inconclusive, PLK1 PBD block 4.7µM
Cc1nc2nc(CC(=O)O)[nH]n2c(=O)c1[N+](=O)[O-]	JMJD2A Tudor 18µM, PLK1 PBD block inconclusive
COCCNCC(=O)Nc1nc(C)cs1	JMJD2A Tudor inconclusive, BAZ2B block 32µM
C/C(Cl)=C\Cn1c(O)c(N=NC(N)=S)c2cc(Br)ccc21	VDR inh inconclusive, JMJD2A Tudor 44.7µM, HP1b binding inh inconclusive, BAZ2B block 10µM
O=C(NCc1cccnc1)C1CC(c2ccccc2O)=NO1 (centres undefined)	JMJD2A Tudor 50µM, BAZ2B block inconclusive
Cc1ccc(OCC(=O)NCc2n[nH]c(=O)c3ccccc23)cc1	none
COc1ccc(Nc2cccccc2=O)cc1	JMJD2A Tudor inconclusive
Cc1cc(N(C)C)ccc1N=Nc1ccc2ncccc2c1	JMJD2A Tudor 6.3µM, HP1b binding inh 8.9µM, BAZ2B block 3.2µM, L3MBTL1 block 8.9µM, PLK1 PBD block inconclusive
COc1ccc(C(=O)NC(=S)Nc2ccc(Cc3ccncc3)cc2)cc1	JMJD2A Tudor inconclusive, BAZ2B block inconclusive, PLK1 PBD block inconclusive
CC(=O)c1ccc(NC(=O)CSc2ccc3nnc(-c4ccccn4)n3n2)cc1	JMJD2A Tudor 32µM (no result: L3MBTL1 block)
Nc1ccc2cc3[nH]c4cc(N)ccc4c3nc2c1	JMJD2A Tudor inconclusive, HP1b binding inh inconclusive, PLK1 PBD block 2.4µM (no result: BAZ2B block, L3MBTL1 block)
O=S(=O)(Nc1cccc2ccccc12)c1ccccc1	none
Cc1ccc(NC(=O)CSc2nnc(-c3ccccn3)n2N)c(Br)c1	JMJD2A Tudor inconclusive, BAZ2B block 13µM, L3MBTL1 block 25µM
COc1ccc(-c2nc(C#N)c(NCCc3ccccc3)o2)cc1OC	JMJD2A Tudor inconclusive, BAZ2B block 45µM (no result: L3MBTL1 block)
CCCCn1c(SCC(N)=O)nc2sc3c(c2c1=O)CCC3	none
Cn1c(-c2ccc3c(c2)OCO3)cnc1NC(=O)CCC(=O)NCCc1ccccc1	JMJD2A Tudor 56µM, BAZ2B block inconclusive
O=C(NC(=S)N1CCCCC1CO)c1cc(Br)ccc1Cl (centres undefined)	JMJD2A Tudor 7.9µM, PLK1 PBD block inconclusive
COc1ccc(C2=CC3=C(Br)C(=O)C(C)(OC(=O)CCc4ccccc4)C(=O)C3=CO2)cc1 (centres undefined)	none (no result: JMJD2A Tudor, HP1b binding inh, BAZ2B block, L3MBTL1 block, PLK1 PBD block)
CCc1cccc(NC(=O)CCS(=O)(=O)c2ccc(Br)cc2)c1	VDR inh 79.4µM, JMJD2A Tudor 11.2µM, HP1b binding inh 8.91µM, BAZ2B block 31.6µM, PLK1 PBD block 13.4µM (no result: L3MBTL1 block)
COc1cc(OC)c(C2=NOC(C(=O)NCc3cccnc3)C2)cc1Cl (centres undefined)	none
COc1cc(C=C2C(=O)OC(c3ccccc3)OC2=O)cc(Br)c1O (centres undefined)	PLK1 PBD block inconclusive (no result: L3MBTL1 block)
COc1ccc(N2CCN(S(=O)(=O)CCNC(=O)c3ccc(C(F)(F)F)cc3)CC2)cc1	none (no result: L3MBTL1 block, PLK1 PBD block)
Cc1ncn(-c2ccccc2)c1-c1ccccc1	JMJD2A Tudor inconclusive, BAZ2B block 50µM
Cc1sc2nc(N3CCOCC3)[nH]c(=O)c2c1-c1ccccc1	none
Cc1cc(C)cc(NC(=O)[C@H](NC(=O)[C@@H]2Cc3ccccc3CN2)c2ccccc2)c1	none (no result: L3MBTL1 block)
CCN(CC)S(=O)(=O)c1ccc(O)c(NC(=O)c2cc(-c3cc(OC)c(OC)c(OC)c3)nc3ccccc23)c1	JMJD2A Tudor inconclusive, PLK1 PBD block 19µM (no result: L3MBTL1 block)
COc1ccc(NC(=O)CSc2ccc3nc(-c4ccccc4)cn3n2)c(OC)c1	none (no result: L3MBTL1 block, PLK1 PBD block)
O=C(C[C@H]1C[C@H](C(=O)N2CCOCC2)[C@@]2(CCC3CCCC3)c3[nH]c4cc(-c5ccco5)ccc4c3CCN2C1=O)NCCCn1ccnc1	JMJD2A Tudor 56.2µM, HP1b binding inh inconclusive (no result: BAZ2B block)
